According to PubChem BioAssay:
“And” between values parts separate entries of the source, which are not always exact repeats. Identical values can stand only once. Records with an inconclusive call do not appear. The source made the active and inactive calls.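 How the source made its calls, unless noted: active means normalized viability below 100% at a tested concentration; inactive means the rest.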

Legend:
[1] = viability loss in pontine glioma line – cell-based, SU-DIPG-XXV, MIPE5.0, CellTiter-Glo, qHTS, dose response (AID 1347065; cut-off not given, nearly all actives have AC50 up to about 26 µM;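 further: cells exposed to compound for 48 hours before ATP readout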); details: CellTiter-Glo ATP luminescence
[2] = SU-DIPG-VI glioma cell viability, MIPE4.0 library, CellTiter-Glo luminescence, qHTS (AID 1347066; cut-off not given, nearly all actives have AC50 up to about 30 µM;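 further: cells exposed to compound for 48 hours before readout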); details: CellTiter-Glo ATP luminescence
[3] = JHH-DIPG-1 glioma cell viability, MIPE5.0 library, CellTiter-Glo luminescence, qHTS (AID 1347067; cut-off not given, nearly all actives have AC50 up to about 26 µM;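 further: cells exposed to compound for 48 hours before readout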); details: JHH-DIPG-1 glioma viability, CellTiter-Glo ATP luminescence
[4] = SU-DIPG-XXV glioma cell viability, MIPE5.0 library, qHTS (AID 1347068; cut-off not given, nearly all actives have IC50 up to about 30 µM)
[5] = phospholipid biosynthesis inhibitors in animal cells, primary screen, cell-based, LOPAC library, screen 4 (AID 1347384; call rule not given here); details: phospholipid biosynthesis inhibition screen, at 10 µM
[6] = biological target: NAD(+) hydrolase SARM1 (Homo sapiens) (UniProt Q6SZW1); assay: SARM1 TIR NADase inhibitors, cell lysate, NAD-Glo luminescence (AID 1508614;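 active means compound whose remaining NAD level is above about 45 nM, limit read from the data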); details: SAM-TIR HEK293T lysate NADase, at 1 µM, stronger effect = higher value
[7] = modifiers of HSF1 nuclear foci, imaging, Selleck Cancer Library (AID 1347162; in the data active means plate-normalised HSF1 focus index below about 0.46); details: human cells, at 10 µM; SSMD: measured here: HSF1 foci SSMD mean; cell count: measured here: cell number; plate-normalised HSF1 focus index: stronger effect = lower value
[8] = survival rescue of mitochondrial mutant cells in low glucose, primary screen, MELAS cybrids, Rieske KO mouse fibroblasts, CellTiter-Glo (AID 1508586;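 active means mean z-score across replicates of 1.96 or higher in either the MELAS or the Rieske mutant cell line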;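 further: z relative to plate mean and SD of compound and empty wells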)
[9] = ovarian cancer cell viability with rucaparib, profiling panel, oncology-focused library, rucaparib conditional (AID 1508598); details: patient-derived ovarian cancer cells, CellTiter-Glo viability, 144 h, stronger effect = lower value
[10] = viability rescue of complex I mutant cybrids, primary screen, cell-based, galactose medium, ATP luminescence (AID 1645843;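 active means z-score of at least 1.8 in each of two replicates, scored against plate mean and spread of sample wells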;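 further: positive z means more ATP and so rescue of galactose-driven cybrid death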); details: complex I mutant cybrid cells, 72 h, stronger effect = higher value
[11] = biological target: Mitogen-activated protein kinase 7 (Homo sapiens) (UniProt Q13164); assay: ERK5 transactivation activators in reporter cells, primary screen, cell-based, HTS (AID 1508626;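 active means luciferase signal above three times the same-plate solvent-only control wells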;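 further: luciferase driven by Gal4-ERK5 fusion binding five Gal4 sites before minimal TATA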); details: HeLa Gal4-ERK5 transactivation, 18 h, at 5 µM, stronger effect = higher value
[12] = MELAS cybrid survival, CellTiter-Glo 48 h, stronger effect = higher value
[13] = Rieske KO mouse fibroblast survival, CellTiter-Glo 72 h

Sequence of NAD(+) hydrolase SARM1 (Homo sapiens) (Q6SZW1 whole entry, looked up): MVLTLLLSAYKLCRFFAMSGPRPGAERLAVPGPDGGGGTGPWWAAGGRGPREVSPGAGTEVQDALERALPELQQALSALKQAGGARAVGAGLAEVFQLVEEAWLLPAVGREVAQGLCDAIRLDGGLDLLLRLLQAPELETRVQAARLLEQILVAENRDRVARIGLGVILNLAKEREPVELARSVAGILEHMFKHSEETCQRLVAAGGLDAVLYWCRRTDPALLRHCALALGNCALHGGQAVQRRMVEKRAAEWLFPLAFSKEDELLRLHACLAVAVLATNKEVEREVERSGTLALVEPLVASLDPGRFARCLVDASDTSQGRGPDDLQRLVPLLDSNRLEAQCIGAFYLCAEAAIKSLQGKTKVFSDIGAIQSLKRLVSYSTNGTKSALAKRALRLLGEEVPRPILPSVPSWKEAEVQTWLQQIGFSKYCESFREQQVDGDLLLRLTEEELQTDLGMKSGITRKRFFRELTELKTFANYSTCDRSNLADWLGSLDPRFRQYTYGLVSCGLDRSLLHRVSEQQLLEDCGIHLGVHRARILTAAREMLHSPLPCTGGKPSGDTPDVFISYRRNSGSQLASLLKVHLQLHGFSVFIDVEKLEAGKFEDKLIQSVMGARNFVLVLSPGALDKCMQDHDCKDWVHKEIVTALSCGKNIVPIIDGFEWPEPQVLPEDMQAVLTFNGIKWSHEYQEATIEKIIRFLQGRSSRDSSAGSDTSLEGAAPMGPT
Sequence of Mitogen-activated protein kinase 7 (Homo sapiens) (Q13164 whole entry, looked up, the tested form may be a part): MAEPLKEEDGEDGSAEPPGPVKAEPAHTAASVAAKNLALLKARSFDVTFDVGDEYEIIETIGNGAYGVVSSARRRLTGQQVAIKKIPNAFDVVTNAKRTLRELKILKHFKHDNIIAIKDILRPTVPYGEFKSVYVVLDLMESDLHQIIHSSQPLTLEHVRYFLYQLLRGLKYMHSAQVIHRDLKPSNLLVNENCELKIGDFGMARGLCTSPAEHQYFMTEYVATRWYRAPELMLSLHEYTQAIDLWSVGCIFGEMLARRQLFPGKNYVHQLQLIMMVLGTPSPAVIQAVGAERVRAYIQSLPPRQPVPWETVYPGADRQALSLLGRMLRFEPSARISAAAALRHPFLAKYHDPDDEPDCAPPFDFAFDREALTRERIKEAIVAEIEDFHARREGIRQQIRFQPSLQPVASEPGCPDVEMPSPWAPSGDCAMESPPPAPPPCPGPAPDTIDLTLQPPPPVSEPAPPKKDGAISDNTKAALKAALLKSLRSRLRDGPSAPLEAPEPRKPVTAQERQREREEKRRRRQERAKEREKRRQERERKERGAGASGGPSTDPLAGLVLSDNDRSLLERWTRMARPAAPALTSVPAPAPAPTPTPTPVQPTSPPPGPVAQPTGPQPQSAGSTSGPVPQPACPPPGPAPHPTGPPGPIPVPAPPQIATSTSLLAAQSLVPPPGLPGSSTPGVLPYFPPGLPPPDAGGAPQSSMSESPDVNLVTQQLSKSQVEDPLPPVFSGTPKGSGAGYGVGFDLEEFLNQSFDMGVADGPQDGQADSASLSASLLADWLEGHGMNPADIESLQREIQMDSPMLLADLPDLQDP

CCCCCN(C)CCC(O)(P(=O)(O)O)P(=O)(O)O
outcome [1]: inactive | outcome [2]: inactive | outcome [3]: inactive | outcome [4]: inactive | outcome [5]: inactive | remaining NAD [6]: 10 nM (inactive)

N#Cc1ccc(C(c2ccc(C#N)cc2)n2cncn2)cc1
outcome [1]: inactive | outcome [2]: inactive | outcome [3]: inactive | outcome [4]: inactive | SSMD [7]: 2 | cell count [7]: 6610 | plate-normalised HSF1 focus index [7]: 1.1 (inactive) | z-score [8, 12]: -0.0811 (inactive) and 0.894 (inactive) and -0.0703 (inactive) | z-score [8, 13]: -0.000166 and 0.656 and -0.338 | viability ([9]; at 0.000305 µM, OCI-C5x cells, with rucaparib 10 µM, 100% = cells with rucaparib alone): 117% (inactive) | viability ([9]; at 0.000305 µM, OCI-C5x cells, without rucaparib): 101% (inactive) | viability ([9]; at 0.000305 µM, OCI-P5x cells, with rucaparib 20 µM, 100% = cells with rucaparib alone): 94% (active) | viability ([9]; at 0.000305 µM, OCI-P5x cells, without rucaparib): 91% (active) | viability ([9]; at 0.00122 µM, OCI-C5x cells, with rucaparib 10 µM, 100% = cells with rucaparib alone): 116% (inactive) | viability ([9]; at 0.00122 µM, OCI-C5x cells, without rucaparib): 113% (inactive) | viability ([9]; at 0.00122 µM, OCI-P5x cells, with rucaparib 20 µM, 100% = cells with rucaparib alone): 104% (inactive) | viability ([9]; at 0.00122 µM, OCI-P5x cells, without rucaparib): 94.3% (active) | viability ([9]; at 0.00488 µM, OCI-C5x cells, with rucaparib 10 µM, 100% = cells with rucaparib alone): 114% (inactive) | viability ([9]; at 0.00488 µM, OCI-C5x cells, without rucaparib): 107% (inactive) | viability ([9]; at 0.00488 µM, OCI-P5x cells, with rucaparib 20 µM, 100% = cells with rucaparib alone): 104% (inactive) | viability ([9]; at 0.00488 µM, OCI-P5x cells, without rucaparib): 97.8% (active) | viability ([9]; at 0.0195 µM, OCI-C5x cells, with rucaparib 10 µM, 100% = cells with rucaparib alone): 117% (inactive) | viability ([9]; at 0.0195 µM, OCI-C5x cells, without rucaparib): 112% (inactive) | viability ([9]; at 0.0195 µM, OCI-P5x cells, with rucaparib 20 µM, 100% = cells with rucaparib alone): 109% (inactive) | viability ([9]; at 0.0195 µM, OCI-P5x cells, without rucaparib): 106% (inactive) | viability ([9]; at 0.0781 µM, OCI-C5x cells, with rucaparib 10 µM, 100% = cells with rucaparib alone): 123% (inactive) | viability ([9]; at 0.0781 µM, OCI-C5x cells, without rucaparib): 102% (inactive) | viability ([9]; at 0.0781 µM, OCI-P5x cells, with rucaparib 20 µM, 100% = cells with rucaparib alone): 106% (inactive) | viability ([9]; at 0.0781 µM, OCI-P5x cells, without rucaparib): 105% (inactive) | viability ([9]; at 0.313 µM, OCI-C5x cells, with rucaparib 10 µM, 100% = cells with rucaparib alone): 117% (inactive) | viability ([9]; at 0.313 µM, OCI-C5x cells, without rucaparib): 106% (inactive) | viability ([9]; at 0.313 µM, OCI-P5x cells, with rucaparib 20 µM, 100% = cells with rucaparib alone): 104% (inactive) | viability ([9]; at 0.313 µM, OCI-P5x cells, without rucaparib): 108% (inactive) | viability ([9]; at 1.25 µM, OCI-C5x cells, with rucaparib 10 µM, 100% = cells with rucaparib alone): 107% (inactive) | viability ([9]; at 1.25 µM, OCI-C5x cells, without rucaparib): 104% (inactive) | viability ([9]; at 1.25 µM, OCI-P5x cells, with rucaparib 20 µM, 100% = cells with rucaparib alone): 108% (inactive) | viability ([9]; at 1.25 µM, OCI-P5x cells, without rucaparib): 107% (inactive) | viability ([9]; at 5 µM, OCI-C5x cells, with rucaparib 10 µM, 100% = cells with rucaparib alone): 113% (inactive) | viability ([9]; at 5 µM, OCI-C5x cells, without rucaparib): 128% (inactive) | viability ([9]; at 5 µM, OCI-P5x cells, with rucaparib 20 µM, 100% = cells with rucaparib alone): 112% (inactive) | viability ([9]; at 5 µM, OCI-P5x cells, without rucaparib): 104% (inactive) | remaining NAD [6]: 10 nM (inactive) | z-score [10]: 0.515 (inactive) and 0.315 (inactive)

Cc1cnc(NC(=O)C2=C(O)c3ccccc3S(=O)(=O)N2C)s1
outcome [1]: inactive | outcome [2]: inactive | outcome [3]: inactive | outcome [4]: inactive | outcome [5]: inactive | z-score [8, 12]: -0.282 (inactive) and 0.497 (inactive) and -0.212 (inactive) | z-score [8, 13]: 0.842 and 0.0996 and -0.732 | remaining NAD [6]: 10 nM (inactive) | luciferase signal [11]: 52 AU (inactive) | z-score [10]: 1.35 (inactive) and 0.585 (inactive) and 0.515 (inactive)

Cc1ccccc1N1C(=O)c2cc(S(N)(=O)=O)c(Cl)cc2NC1C (stereo not drawn)
outcome [1]: inactive | outcome [2]: inactive | outcome [3]: inactive | outcome [4]: inactive | outcome [5]: inactive | z-score [8, 12]: -0.2 (inactive) and 0.948 (inactive) | z-score [8, 13]: 0.325 and -0.0446 | remaining NAD [6]: 10 nM (inactive) | luciferase signal [11]: 64 AU (inactive) | z-score [10]: -0.04 (inactive)

CCCc1nc(C)c2c(=O)[nH]c(-c3cc(S(=O)(=O)N4CCN(CC)CC4)ccc3OCC)nn12
outcome [1]: inactive | AC50 [2]: 8.33 µM (active) | outcome [3]: inactive | outcome [4]: inactive | z-score [8, 12]: -0.282 (inactive) and 1.61 (inactive) and 1.47 (inactive) | z-score [8, 13]: -1.38 and 1.33 and 1.06 | remaining NAD [6]: 18 nM (inactive) | luciferase signal [11]: 60 AU (inactive) | z-score [10]: 0.68 (inactive) and 0.485 (inactive)

NC(CO)C(=O)NNCc1ccc(O)c(O)c1O (stereo not drawn)
outcome [1]: inactive | outcome [2]: inactive | outcome [3]: inactive | outcome [4]: inactive | outcome [5]: inactive | z-score [8, 12]: -0.395 (inactive) and 0.597 (inactive) and -0.0244 (inactive) | z-score [8, 13]: 0.352 and -0.231 and -1.37 | remaining NAD [6]: 10 nM (inactive) | luciferase signal [11]: 132 AU (inactive) | z-score [10]: -1.5 (inactive) and -0.255 (inactive)
